# From the supplement of paper PMC11417369
# In all, about 25,000 sequences were measured (“ln(normalized median fluorescence intensity)”: median about 9.3, highest 2% from about 10 on). The list comes from a sample in which the highest values are over-represented; it also holds similar and randomly drawn sequences.
# Tested on: PF3D7_0420300 AP2 domain 1 (GST-tagged)
# Experiment: gcPBM binding intensity (ln(normalized median fluorescence intensity)); higher = stronger DNA binding
# Method in brief: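 GST-tagged P. falciparum DNA-binding domains produced in E. coli were incubated for 1 h on an Agilent 4 × 180k array of primer-extended double-stranded 36-bp intergenic genomic probes with negative controls. Binding intensity is the highest Masliner-normalised natural-log median intensity across replicate spots of either probe orientation, with bound protein detected by Alexa488 anti-GST antibody at 488 nm.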
row,Sequence,gcPBM binding intensity (ln)
1,TATAAAAATATATGCACACAAATAAAAAATTATATA [CACACA_site3629],9.44
2,AAAAAAAAAAAACACACACACACACCCATATACATA [CACACA_site2664],10.3
3,TGAGATAACAAAAGTTGTACTTTTTTTTTTTTTTTT [XGTACX_site3004],8.89
4,TTTCTAATTTATATCACACACATATTTATATAGTAA [CACACA_site6813],9.41
5,TATAAACACCCATATAAACACACATATAAACCAACA [CACACA_site8790],9.79
6,CATATACATCCACATACACACATACACCCATACACA [CACACA_site5038],9.74
7,AATATAAATGTGATTACACACAACAGATTTAAATGG [CACACA_site4802],9.53
8,TTATTACGAACTCTGCAACATATATAAATAAATAAA [CACACA_negctrl_site44],8.86
9,TTTTTAATAACACTTTTGAAAAATAAAATAAAATAA [CACACA_negctrl_site821],8.8
10,CAACAAAAGAAACACACACACACAAACACAAAAAAA [CACACA_site3389],10
11,TTATGTTCATTATATGCACACATATATATAAATGTA [CACACA_site8947],9.24
12,ATGATCATAAAACACACACACAAAAAAAAAAAAAAA [CACACA_site1805],9.51
13,AAAATTAAAAATAACACACACATATATATATTTATA [CACACA_site2776],9.84
14,TTTGTCATTTTATTATGTACTCAGCATATAGGGGGG [XGTACX_site505],10.5
15,GGACAACAAACAAACACACACAAAAAAAAAATAAAA [CACACA_site3791],9.84
16,TAAATAAATAAAAAAACACACATATAAATATAAATA [CACACA_site7815],9.61
17,TAAAAAGGAAAACACACACACACATATATATATATA [CACACA_site3588],9.9
18,AAAATTATTTAGTAAGTGCAAAAAAAAAAAAAAAAA,8.78
19,GTACACATATATATATATATATATATATATATATAT [CACACA_negctrl_site800],9.25
20,TGTATTAATATGGTAATACACACTAATATACTTTTG [CACACA_site1610],9.38
21,AAAATTTTCTTTTTATGTACACATAATTTTACCGGA [XGTACX_site5276],9.18
22,AAAAAAAACACGCGCACACACACACCCACAGACACA [CACACA_site5253],9.92
23,CGCGCACACGGACACACACACACACGGATATAAATA [CACACA_site7102],10.2
24,ATTAATAAATAAATGACACACACACCCACAAAAAAA [CACACA_site8839],9.97

row,Sequence,gcPBM binding intensity (ln)
1,ATAAATGACAGACACACACACAAAAAAAAAAAACAA [CACACA_site2626],10.2
2,CACAAACAAAGACACACACACACACGCACAAAAATG [CACACA_site7193],10.1
3,AAAACACCCAAACACACACACACATATATATATATA [CACACA_site9119],10.1
4,AAAACAAACGGACACACACACATATATATATATATA [CACACA_site5924],9.97
5,AAATTTTTTAATTTTTCTCATTTAATTTAAAAATTA [GTGCAC_negctrl_site155],8.88
6,TATATACAGAAACACACACACACATATATATATATA [CACACA_site2247],10.1
7,ATTATTACTATATGTGTACACATCAACTGGTTTGAT [CACACA_site5563],9.39
8,ATTATATATATTTATGCACACAAAATATATTATATA [CACACA_site9244],9.29
9,GATAATTATGGACACACACACACACCCACAACTAAA [CACACA_site8824],10.3
10,GAATAATCCAAACACACACACACACCCGAATAAATA [CACACA_site482],10.2
11,AAATAAAATAAAATAAAATAAAATTCTTTGATACCT [TGCATGCA_negctrl_site604],9.16
12,TATTATCTCTTATGAACACACATTTTTATTTTCAAA [CACACA_site3353],9.31
13,GGTACATACAAACACACACACAAAAAAAAAAAAATA [CACACA_site1577],9.91
14,TATACATATATATACACACACACATATATATATATA [CACACA_site1299],9.95
15,TATAAATAAATTTATACACACACACCCATATATATA [CACACA_site8183],10
16,TATATAAATAGACACACACACACATATAAATAAATA [CACACA_site7855],10.2
17,ATATAAATAAACAGGTGTACTATAATGTTCATAGTA [XGTACX_site1553],9.47
18,AAAAAAAAAAAAAAAACACACAGAACAATATATAAA [CACACA_site4698],9.76
19,TAATTTTTTTTAAATACACACTGAAATGTGAATTTT [CACACA_site4476],8.96
20,AATGGCAAAATAGGCACACACACATATACAGATATA [CACACA_site4726],10.1
21,TATTTTAATTTTTGTTGTACGCAAATGTGAGGGCAT [XGTACX_site4663],9.17
22,AACAAATACAGACACACACACACACCCAAAAAAAAA [CACACA_site515],9.99
23,AGAAAGAAAGAATACACACACACATATATATATATC [CACACA_site3744],10.4
24,CATATAAAAAATATGGTGCAGTTTTTTTTTTTTTTT,9.1

row,Sequence,gcPBM binding intensity (ln)
1,TATATAAAAATATACACACACAAATGTATATATATA [CACACA_site220],9.68
2,CATACAGACGAACACACACACATATAAATATAAATA [CACACA_site6443],9.91
3,TTATATATTAAGAAATGTACGAAAAAAAAAATTATA [XGTACX_site3893],9.2
4,AAATTCCACGAACACACACACATATAAATAAATAAA [CACACA_site6697],9.97
5,CACAGATAAATTAACACACACACACCCATATATATA [CACACA_site3960],10.1
6,TATATATATATATATACACACATATATATATTTATA [CACACA_site627],9.39
7,CATATTAAAAATACATGTACATATATATTTAATATA [XGTACX_site8580],9.08
8,TTGTACTACAATCCTTTATTTATTTAAACCTGTATG [CACACA_negctrl_site428],9.14
9,TAAAAAAGAAAATATATACACACCAAAAAAAAAAAA [CACACA_site3146],9.66
10,TATATTGCCCTTCACACACACACATATATATATATA [CACACA_site2492],10.3
11,AGCTCTTGTCATTTTGCACACACACCGGTATAGGTT [CACACA_site5654],10.1
12,CATATATACTCATACACACACACACCGACACAGACA [CACACA_site5026],10.1
13,TAAAAATTGAAGCACACACACAAAAGAAATACAATA [CACACA_site1113],10.2
14,AACAAATACGGACACACACACACACTAGAAAAAAAA [CACACA_site4442],10.2
15,AAAAAGAAAAAACTTACACACATATATACACCCATG [CACACA_site8079],10.1
16,ATACAACAGATATATACACACATATAACAATAATAA [CACACA_site7560],9.93
17,TAATTTATAACACGCGCACACATATATATATAGTAA [CACACA_site121],9.57
18,TATATATGTAGACGTTGTACTTTTTTGTAAGTTTAA [XGTACX_site5638],9.13
19,ATAATACACAAGCACACACACACACGGATATTTATA [CACACA_site6714],10.3
20,GGTGTATGTTAAAGGAGTACATATATATATATATAT [XGTACX_site7727],9.3
21,ATAATGAAAACAAGCACACATACATAAAATAAAATA [CACACA_site3257],9.86
22,AAAAAAAAAAAAAAAACACACATACACCCAGACACA [CACACA_site5807],9.6
23,ATATAGTAAATTGGTAGTACATAAAATGATTTTATG [XGTACX_site4143],9.26
24,TTTAATTTTTATATAACACACATATTGTAATTATGT [CACACA_site4566],9.38

row,Sequence,gcPBM binding intensity (ln)
1,TGTTGATTTATCCTGTGTACGGATATATATCTTTCA [XGTACX_site7826],9.27
2,AAAAAAAAAAAAAACACACACACAAATACAAATACA [CACACA_site414],10.1
3,TGTAGAAATGGGTGCACACACATATAAAATCTATAT [CACACA_site7224],9.66
4,GTAGTCCAAAAAAAGCGTACACAGAAAAAAAAAAAA [XGTACX_site4273],9.14
5,GTTAATATACATAAACGTACAGAATTATTATGAGTT [XGTACX_site5185],9.13
6,AGAAAAAAAAAACACACACACACACCCTCAATATAA [CACACA_site39],10.1
7,ATAAAAAGGAGACACACACACACACGCATATTTATA [CACACA_site6551],10.3
8,TACAACCTTTAGACAAGTACAAGAATTATATGTGGC [XGTACX_site4581],9.4
9,TTTCCCCCATATAATGAACACACACCCTCCTCATAA [CACACA_site8110],9.85
10,AAAGCACCCAGGCACACACACAAAGGAAAAGAAAAA [CACACA_site232],9.83
11,AAAGAAGGTAAACACACACACACACCGACAAAAAAA [CACACA_site9255],10.3
12,AAAAAAAAAACAAATACACACGCACCCAAAAAAAAA [CACACA_site8166],9.81
13,TGCAAGGAACAACACACACACACATAAATGTATATA [CACACA_site8149],10.2
14,AATATAAATAAAAACACACACACACGGATATTTATA [CACACA_site7134],10.3
15,AATATTAAAGAATAATGTACAAAATAAAAGCAAAGA [XGTACX_site3550],9.86
16,CACAAACAAAAACACACACACACACCGACAAAAATG [CACACA_site5362],10
17,TATAACATAAAACACACACACATACATACACAAAAA [CACACA_site1804],10.1
18,AATTAACCGTGACACACACACATATAAATATAAATA [CACACA_site7790],9.86
19,ATAATAATTAACCTATGTACATAGGAAAGTCATAAA [XGTACX_site4387],9.29
20,AAATTTACAATACATTGTACATATTAATAATATTCC [XGTACX_site3646],9.17
21,AAAAAAAAAAAAAGTACACACATACATATAAATATA [CACACA_site8533],9.72
22,AAAAAAAAAAAAAGTACACACATACAGATAAATATA [CACACA_site5067],9.66
